Bioassay records as filed in PubChem BioAssay.
HCV inhibitor: qHTS Assay for Inhibitors of Hepatitis C Virus (HCV); 3.4% of 340,000 active; Huh7.5.1 HCVcc-Cre infection, luciferase reporter, 44 h; Potency, µM (titrated, usually from 41.8 µM), inactives show at the top dose activity change, negative = inhibition, usual class: inhibitors; also: % is scaled to controls: 0 for no effect and ±100 for the full control effect
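After 44 h co-culture of compound, cells and HCVcc-Cre (~0.5 moi), substrate is added for 15 min at room temperature and luciferase measured over 15 sec. Cells were seeded at 1,000/well and pre-cultured 4 h.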
Pf growth 48h: Primary qHTS for delayed death inhibitors of the malarial parasite plastid, 48 hour incubation; Potency, µM (highest dose often 28.7 µM), without a hit: top-dose activity change, negative = inhibition, most hits filed as inhibitors; 5.9% of 310,000 active; P. falciparum luciferase growth in erythrocytes, 48 h; also: % is scaled to controls: 0 for no effect and ±100 for the full control effect
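Luminescence readout; reporter = integrated firefly luciferase in P. falciparum. RBC culture at 2% hematocrit, 0.1% parasitemia final, 37 C/5% CO2; decreased signal taken as growth inhibition.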
Vaccinia Venus: qHTS for Stage-Specific Inhibitors of Vaccinia Orthopoxvirus: Venus Reporter Primary qHTS; Vaccinia virus Venus reporter expression, fluorescence; Potency, µM (top dose mostly 36.5 µM), for the others: at the top dose activity change, negative = inhibition, usual class: inhibitors; 0.46% of 330,000 active; AID 720580, 2013; calls by dose curve; tested in A549 cells; also: % is scaled to controls: 0 for no effect and ±100 for the full control effect; nearly all actives have a fitted effect of over 30% in size
NS1 inh: qHTS Assay for Inhibitors of Influenza NS1 Protein Function. Potency, µM (top dose mostly 46.1 µM), inactives show top-dose activity, positive = more growth. 0.4% of 270,000 active; calls by dose curve; also: actives are rising curves; nearly all actives have a fitted effect of over 50% in size
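Compounds were scored for reversing the slow growth caused by influenza A NS1 in S. cerevisiae, measured by optical density at 600 nm. Assay medium contained 2% galactose at pH 6.0; NS1-free yeast of the same strain were the positive control.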
Pf growth 96h: Primary qHTS for delayed death inhibitors of the malarial parasite plastid, 96 hour incubation | P. falciparum luciferase reporter growth, 96 h | Potency, µM (titrated, usually from 28.7 µM), for the others: top-dose activity change, negative = inhibition, hits mostly inhibitors | 6.9% of 320,000 active; also: % is scaled to controls: 0 for no effect and ±100 for the full control effect
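Delayed-death screen, second-generation endpoint: infected erythrocytes, 2% hematocrit, 0.05% parasitemia final; 96 hours at 37 C, 5% CO2; luciferase detection reagent; luminescence decrease equals reduced growth.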
VACV mCherry inh: qHTS for Stage-Specific Inhibitors of Vaccinia Orthopoxvirus: mCherry Reporter Primary qHTS | Vaccinia virus mCherry reporter infection, fluorescence | Potency, µM (highest dose often 36.5 µM), for the others: at the highest dose activity change, negative = inhibition, actives largely listed as inhibitors | 0.63% of 310,000 active | AID 720579, 2013; calls by dose curve; tested in A549 cells; also: % is scaled to controls: 0 for no effect and ±100 for the full control effect; nearly all actives have a fitted effect of over 35% in size
Active calls of the source: *; i = inactive; ? = inconclusive; . = no result given. Sampled rows, rich in hits. Any-hit rate of the full collection: about 11%. Unless noted, calls follow the shape of the dose curve; as a rule, active = well fitted inhibition curve with a large enough effect; inconclusive = small, poorly fitted or top-dose-only effect, or another doubt; inactive = no such curve, though single readings can be large or run the other way. Potency is read from the fitted curve at half-maximal effect.

SMILES	HCV inhibitor	Pf growth 48h	Vaccinia Venus	NS1 inh	Pf growth 96h	VACV mCherry inh
COc1ccc(N(CC(=O)NCc2ccc(C)cc2)S(=O)(=O)c2c(C)[nH]c(=O)[nH]c2=O)cc1	20%	25%	4%	-10%	4.7µM*	-4%
Cc1cc(Cl)ccc1NC(=S)NCCN1CCOCC1	21%	-2%	-7%	10%	5.2µM*	0%
CCC(=O)N1CCN(c2ccccc2NC(=O)COc2cc(C)ccc2C(C)C)CC1	10µM*	3.3µM*	-25%	-9%	.	-4%
O=C(COC(=O)c1cc(Br)ccc1O)NNC(=O)c1cccs1	4%	-10%	-1%	.	26%	-11%
COc1ccc(NC(=O)COc2coc(CN3c4ccccc4CC3C)cc2=O)cc1 (configuration not stated)	?	?	-20%	.	8.3µM*	-30%
O=C(OCc1cc(=O)n2nc(C3CCCCC3)sc2n1)c1ccccc1Cl	.	.	13%	.	.	10%
Cc1ccccc1CNC(=O)CCC(=O)N1CCOc2ccccc21	6%	44%	3%	26%	71%	-6%
CC1CCCN(C(=O)CCl)C1 (configuration not stated)	1%	4.7µM*	-9%	-2%	1.5µM*	i
CCSc1cnn(-c2ccccc2)c(=O)c1SCC	-24%	.	?	-6%	27%	-22%
Cc1nnc(SCC(=O)NC2CC2)n1-c1ccccc1	13%	8%	.	6%	4.7µM*	.
COc1cc([N+](=O)[O-])ccc1NC(=O)Cc1ccc(C)cc1	-29%	?	-16%	-9%	?	i
COc1ccccc1NS(=O)(=O)/C=C/c1ccccc1	0%	-6%	-12%	-13%	8.3µM*	-10%
CN(Cc1ccccc1N1CCCC1)C(=O)c1cc2ccccc2o1	?	.	-11%	.	.	-8%
COc1ccc(-c2csc(C3=C(O)CN(C(C)C)C3=N)n2)cc1OC	?	10µM*	?	1%	?	?
CCOC(=O)c1cnc2c(CC)cccc2c1NCCCN1CCOCC1	-1%	?	.	-5%	?	.
CCCNC(=O)N1[C@H]2CC[C@@H]1C(C(=O)OC)=C(c1ccc(Cl)c(C(F)(F)F)c1)C2	-7%	?	-21%	.	?	i
Cc1cn2c(=O)cc(COc3ccccc3NC(=O)c3ccc(Cl)cc3)nc2s1	.	.	8%	.	.	5%
Cn1c(N)c(C(=O)CSc2nn(-c3ccccc3)c(=S)s2)c(=O)n(C)c1=O	10µM*	15%	-8%	.	6%	?
